According to PubChem BioAssay (NCATS):
Inconclusive results are not listed. Where a call stands in place of a potency, no number is given. Calls of active or inactive are those of the source. Calls follow the shape of the dose curve; as a rule, active = well fitted curve in the direction sought with a large enough effect; inconclusive = small, poorly fitted or top-dose-only effect, or another doubt; inactive = no such curve, though single readings can be large; an effect the other way counts as inactive or inconclusive.

Assays:
AA1029 = assay: qHTS profiling for inhibitors of Plasmodium falciparum proliferation (AID 504749); also: nearly all actives have a fitted effect of over 60% in size; also: potency is read from the fitted curve at half-maximal effect; conditions: P. falciparum in erythrocytes, SYBR Green DNA, 72 h; series mostly up to 28.7 µM
Procedure, shortened: (§1)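 Three-day growth assay of blood-stage parasites in erythrocytes (0.3% parasitemia, 2.5% hematocrit) at 37 C, 5% CO2, quantified by SYBR Green DNA staining after overnight detergent lysis.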

ATS95 = assay: as above; conditions: P. falciparum in erythrocytes, SYBR Green DNA, 72 h; series mostly up to 28.7 µM
Procedure, shortened: as §1

CP185 = assay: as above; conditions: P. falciparum in erythrocytes, SYBR Green DNA, 72 h; series mostly up to 28.7 µM
Procedure, shortened: as §1

CP192 = assay: as above; conditions: P. falciparum in erythrocytes, SYBR Green DNA, 72 h; series mostly up to 28.7 µM
Procedure, shortened: as §1

CP194 = assay: as above; conditions: P. falciparum in erythrocytes, SYBR Green DNA, 72 h; series mostly up to 28.7 µM
Procedure, shortened: as §1

CP203 = assay: as above; conditions: P. falciparum in erythrocytes, SYBR Green DNA, 72 h; series mostly up to 28.7 µM
Procedure, shortened: as §1

CP211 = assay: as above; conditions: P. falciparum in erythrocytes, SYBR Green DNA, 72 h; series mostly up to 28.7 µM
Procedure, shortened: as §1

CP217 = assay: as above; conditions: P. falciparum in erythrocytes, SYBR Green DNA, 72 h; series mostly up to 28.7 µM
Procedure, shortened: as §1

CP247 = assay: as above; conditions: P. falciparum in erythrocytes, SYBR Green DNA, 72 h; series mostly up to 28.7 µM
Procedure, shortened: as §1

CP250 = assay: as above; conditions: P. falciparum in erythrocytes, SYBR Green DNA, 72 h; series mostly up to 12.8 µM
Procedure, shortened: as §1

CP252 = assay: as above; conditions: P. falciparum in erythrocytes, SYBR Green DNA, 72 h; series mostly up to 12.8 µM
Procedure, shortened: as §1

CP256 = assay: as above; conditions: P. falciparum in erythrocytes, SYBR Green DNA, 72 h; series mostly up to 28.7 µM
Procedure, shortened: as §1

CP269 = assay: as above; conditions: P. falciparum in erythrocytes, SYBR Green DNA, 72 h; series mostly up to 28.7 µM
Procedure, shortened: as §1

ECU = assay: as above; conditions: P. falciparum in erythrocytes, SYBR Green DNA, 72 h; series mostly up to 28.7 µM
Procedure, shortened: as §1

N140 = assay: as above; conditions: P. falciparum in erythrocytes, SYBR Green DNA, 72 h; series mostly up to 28.7 µM
Procedure, shortened: as §1

P94_40 = assay: as above; conditions: P. falciparum in erythrocytes, SYBR Green DNA, 72 h; series mostly up to 28.7 µM
Procedure, shortened: as §1

PC49 = assay: as above; conditions: P. falciparum in erythrocytes, SYBR Green DNA, 72 h; series mostly up to 28.7 µM
Procedure, shortened: as §1

TAB109 = assay: as above; conditions: P. falciparum in erythrocytes, SYBR Green DNA, 72 h; series mostly up to 12.8 µM
Procedure, shortened: as §1

TAB165 = assay: as above; conditions: P. falciparum in erythrocytes, SYBR Green DNA, 72 h; series mostly up to 28.7 µM
Procedure, shortened: as §1

[1] = S16 Schwann cell viability assay (CellTiter-Glo assay) (AID 624031);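 also: native untransfected S16 rat Schwann cells; cellular ATP luminescence as a viability measure; nearly all actives have a fitted effect of over 70% in size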
Procedure, shortened: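 Cells were seeded at 500-750 per well in phenol red-free DMEM with 10% FBS and left overnight. Compounds or DMSO were pinned in, incubation ran 24 h at 37 °C/5% CO2, then CellTiter-Glo reagent was added and luminescence measured.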

Row | SMILES | Potency (AA1029) | Potency (ATS95) | Potency (CP185) | Potency (CP192) | Potency (CP194) | Potency (CP203) | Potency (CP211) | Potency (CP217) | Potency (CP247) | Potency (CP250) | Potency (CP252) | Potency (CP256) | Potency (CP269) | Potency (ECU) | Potency (N140) | Potency (P94_40) | Potency (PC49) | Potency (TAB109) | Potency (TAB165) | Potency [1]
1 | CNc1ccc(C(=O)CC(O)CCC(C)C2OC(=O)CC(O)CC(=O)CC(O)CC(O)CC(O)CC(O)CC3(O)CC(O)C(C(=O)OC)C(CC(O[C@@H]4OC(C)C(O)C(N)C4O)/C=C/C=C/C=C/C=C/C=C/C=C/C=C/C2C)O3)cc1 (stereo not given in full) | inactive | inactive | inactive | inactive | inactive | inactive | inactive | inactive | inactive | inactive | inactive | inactive | inactive | inactive | inactive | inactive | inactive | inactive | inactive | –
2 | C=CC1CN2CCC1CC2C(OC(=O)OCC)c1ccnc2ccc(OC)cc12 (stereo not given) | 5.01 µM (active) | 3.98 µM (active) | 8.91 µM (active) | 6.75 µM (active) | 6.01 µM (active) | 8.49 µM (active) | 15.1 µM (active) | 7.94 µM (active) | 7.94 µM (active) | 12.6 µM (active) | 8.91 µM (active) | 11.2 µM (active) | 9.53 µM (active) | 3.98 µM (active) | 11.2 µM (active) | 3.55 µM (active) | inactive | 4.47 µM (active) | 0.501 µM (active) | inactive
3 | O=C1C=C2C=CC3C[C@@]2(O1)C1CCCCN31 (stereo not given in full) | 12.6 µM (active) | 10 µM (active) | – | – | – | – | 13.5 µM (active) | 8.91 µM (active) | 11.2 µM (active) | 12.6 µM (active) | 11.2 µM (active) | 11.2 µM (active) | 15.1 µM (active) | 11.2 µM (active) | 12.6 µM (active) | 8.91 µM (active) | 10 µM (active) | 5.01 µM (active) | 11.2 µM (active) | inactive
4 | CC(C)CC(CN)CC(=O)O (stereo not given) | – | – | – | – | – | – | – | – | – | – | – | – | – | – | – | – | – | – | – | inactive
5 | COc1cc2c(cc1OC)[C@@]13CCN4CC5=CCOC6CC(=O)N2C1[C@H]6[C@@H]5C[C@@H]43 (stereo not given in full) | inactive | inactive | inactive | inactive | inactive | inactive | inactive | inactive | inactive | inactive | inactive | inactive | inactive | inactive | inactive | inactive | inactive | inactive | inactive | inactive
6 | CNC(C)[C@@H](O)c1ccccc1 (stereo not given in full) | inactive | inactive | inactive | inactive | inactive | inactive | inactive | inactive | inactive | inactive | inactive | inactive | inactive | inactive | inactive | inactive | inactive | inactive | inactive | inactive
7 | CCC(C)C1O[C@]2(C=CC1C)CC1CC(C/C=C(\C)[C@H](OC3CC(OC)C(O[C@H]4CC(OC)[C@@H](O)C(C)O4)C(C)O3)[C@@H](C)/C=C/C=C3\COC4C(O)C(C)=C[C@H](C(=O)O1)[C@@]34O)O2 (stereo not given in full) | 11.2 µM (active) | 10 µM (active) | 11.2 µM (active) | 19 µM (active) | 12 µM (active) | 13.5 µM (active) | 12 µM (active) | 10 µM (active) | 8.91 µM (active) | 11.2 µM (active) | 11.2 µM (active) | 6.31 µM (active) | 15.1 µM (active) | 8.91 µM (active) | 10 µM (active) | 10 µM (active) | – | 8.91 µM (active) | 12.6 µM (active) | inactive
8 | CC([C@H](O)c1ccccc1)N(C)C (stereo not given in full) | inactive | inactive | inactive | inactive | inactive | inactive | inactive | inactive | inactive | inactive | inactive | inactive | inactive | inactive | inactive | inactive | inactive | inactive | inactive | inactive
9 | O=c1ccc2cc(O[C@H]3O[C@@H](CO)[C@@H](O)[C@@H](O)[C@@H]3O)c(O)cc2o1 | inactive | inactive | inactive | inactive | inactive | inactive | inactive | inactive | inactive | inactive | inactive | inactive | inactive | inactive | inactive | inactive | inactive | inactive | inactive | inactive
